Measurements taken from PubChem BioAssay (NCATS).
Records with an inconclusive call do not appear. Calls of active or inactive are those of the source. The call rests on the fitted dose curve; in most records, active means well fitted curve in the direction sought with a large enough effect; inconclusive means small, poorly fitted or top-dose-only effect, or another doubt; inactive means no such curve, though single readings can be large; an effect the other way counts as inactive or inconclusive.

How the values were obtained:
[1] = NS1 protein of Zika virus - qHTS assay to identify small molecule inhibitors in human HEK 293 cells (AID 1347053); further: series mostly up to about 46 µM; nearly all actives have a fitted effect of over 55% in size
How it was run: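 Following 20 h seeding, HEK 293 cells took compound, then 1 h later ZIKV MR766 (MOI = 0.5). Incubation ran 24 h at 37 C before TR-FRET detection of NS1; a drop in signal indicates inhibition.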

[2] = qHTS of pediatric cancer cell lines to identify multiple opportunities for drug repurposing: Primary screen for TC32 cells (AID 1347089); further: nearly all actives have a fitted effect of over 60% in size
How it was run: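 Luminescent CellTiter-Glo read-out of metabolically active TC32 cells after 48 h compound exposure. Primary: MIPE 11-point, 0.78 nM–46 µM; NPC 8-point, 0.59 nM–46 µM. Confirmatory: 11-point dilutions.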

[3] = qHTS of pediatric cancer cell lines to identify multiple opportunities for drug repurposing: Primary screen for DAOY cells (AID 1347090); further: series mostly up to about 46 µM; nearly all actives have a fitted effect of over 55% in size
How it was run: (§1)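 Viability measured as metabolically active cells via CellTiter-Glo luminescence following 48 hours of compound exposure, 11-point dilutions in confirmatory testing. 500-1,000 cells/well plated 5 hours before dosing; controls were DMSO and 2.3 µM bortezomib.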

[4] = qHTS of pediatric cancer cell lines to identify multiple opportunities for drug repurposing: Primary screen for A673 cells (AID 1347092); further: nearly all actives have a fitted effect of over 45% in size
How it was run: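 A673 cells (500-1,000 cells/well in growth media) were pre-incubated 5 h at 37 degrees C, then exposed to compounds for 48 h. Viability was read as CellTiter-Glo luminescence; concentration-response curves came directly from the primary screen.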

[5] = qHTS of pediatric cancer cell lines to identify multiple opportunities for drug repurposing: Primary screen for SK-N-MC cells (AID 1347093); further: series mostly up to about 46 µM
How it was run: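 Metabolically active cells were quantified by ATP-dependent luminescence (CellTiter-Glo, 15 min at room temperature) following 48 h treatment. Cells had been plated at 500-1,000 per well and settled for 5 h beforehand.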

[6] = qHTS of pediatric cancer cell lines to identify multiple opportunities for drug repurposing: Primary screen for BT-37 cells (AID 1347094); further: series mostly up to about 57 µM
How it was run: (§2)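 ATP-based luminescence (CellTiter-Glo) quantifies viability after a 48-hour exposure. Compounds are dosed across 8 or 11 final concentrations; DMSO and 2.3 µM bortezomib serve as controls.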

[7] = qHTS of pediatric cancer cell lines to identify multiple opportunities for drug repurposing: Primary screen for NB-EBc1 cells (AID 1347095)
How it was run: as §2

[8] = qHTS of pediatric cancer cell lines to identify multiple opportunities for drug repurposing: Primary screen for U-2 OS cells (AID 1347096); further: nearly all actives have a fitted effect of over 50% in size
How it was run: (§3)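 Viability after 48 h compound treatment at 37C, 500-1,000 cells/well, read as ATP luminescence with CellTiter-Glo. Primary screens used 11-point (MIPE, 0.78 nM-46 µM) or 8-point (NPC, 0.59 nM-46 µM) final concentrations; follow-up screens used 11-point dilutions.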

[9] = qHTS of pediatric cancer cell lines to identify multiple opportunities for drug repurposing: Primary screen for SK-N-SH cells (AID 1347098);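 further: DMSO served as neutral control and bortezomib at 2.3 µM as positive control; nearly all actives have a fitted effect of over 65% in size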
How it was run: (§4)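 Cells (500-1,000/well) rested 5 h, then received compounds for 48 h; metabolically active cells were measured by CellTiter-Glo luminescence. Final concentrations spanned up to 46 µM (MIPE, 11-point) or 0.59 nM-46 µM (NPC, 8-point) in primary screens, 11-point in follow-ups.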

[10] = qHTS of pediatric cancer cell lines to identify multiple opportunities for drug repurposing: Primary screen for NB1643 cells (AID 1347099); further: nearly all actives have a fitted effect of over 50% in size
How it was run: as §2

[11] = qHTS of pediatric cancer cell lines to identify multiple opportunities for drug repurposing: Primary screen for LAN-5 cells (AID 1347100)
How it was run: as §3

[12] = qHTS of pediatric cancer cell lines to identify multiple opportunities for drug repurposing: Primary screen for BT-12 cells (AID 1347101); further: nearly all actives have a fitted effect of over 25% in size
How it was run: as §4

[13] = qHTS of pediatric cancer cell lines to identify multiple opportunities for drug repurposing: Primary screen for Rh18 cells (AID 1347102); further: nearly all actives have a fitted effect of over 65% in size
How it was run: as §3

[14] = qHTS of pediatric cancer cell lines to identify multiple opportunities for drug repurposing: Primary screen for RD cells (AID 1347104); further: nearly all actives have a fitted effect of over 55% in size
How it was run: as §2

[15] = qHTS of pediatric cancer cell lines to identify multiple opportunities for drug repurposing: Primary screen for MG 63 (6-TG R) cells (AID 1347105); further: nearly all actives have a fitted effect of over 50% in size
How it was run: as §2

[16] = qHTS of pediatric cancer cell lines to identify multiple opportunities for drug repurposing: Primary screen for control Hh wild type fibroblast cells (AID 1347106);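 further: series mostly up to about 46 µM; a drop in luminescence marks cytotoxicity and a rise apparent proliferation; nearly all actives have a fitted effect of over 55% in size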
How it was run: as §3

[17] = qHTS of pediatric cancer cell lines to identify multiple opportunities for drug repurposing: Primary screen for Rh30 cells (AID 1347107); further: series mostly up to about 46 µM; nearly all actives have a fitted effect of over 75% in size
How it was run: as §3

[18] = qHTS of pediatric cancer cell lines to identify multiple opportunities for drug repurposing: Primary screen for Saos-2 cells (AID 1347097); further: nearly all actives have a fitted effect of over 40% in size
How it was run: as §2

[19] = qHTS of pediatric cancer cell lines to identify multiple opportunities for drug repurposing: Primary screen for OHS-50 cells (AID 1347103); further: nearly all actives have a fitted effect of over 40% in size
How it was run: as §4

[20] = qHTS of pediatric cancer cell lines to identify multiple opportunities for drug repurposing: Primary screen for SJ-GBM2 cells (AID 1347091)
How it was run: as §1

Measured: Potency

Nc1c2c(nc3c1CCC3)CCCC2
not listed: [18] | [19] | [20]
inactive: all other assays above

Cc1ccsc1/C=C/C1=NCCCN1C
not listed: [10] | [13] | [20]
inactive: all other assays above

C[C@@H]1CCC[C@H](C)N1
not listed: [7] | [13] | [20]
inactive: all other assays above

CC(=O)Nc1ccc(C(=O)O)cc1
not listed: [2] | [19]
inactive: all other assays above

Cc1cc(C)c(NC(=O)CN(CC(=O)O)CC(=O)O)c(C)c1Br
not listed: [20]
inactive: all other assays above

CN[C@@H]1[C@@H](O)[C@@H](O[C@@H]2[C@H](O)[C@H](O[C@H]3OC(CN)=CC[C@H]3N)[C@@H](N)C[C@H]2N)OCC1(C)O (stereo partly drawn)
not listed: [10] | [12] | [19] | [20]
inactive: all other assays above

Cc1c(I)c(=O)n(-c2ccccc2)n1C
not listed: [6] | [13] | [20]
inactive: all other assays above

NC(=O)N[C@@H](CCC(=O)O)C(=O)O
not listed: [20]
inactive: all other assays above

C[C@]1(Cn2ccnn2)[C@H](C(=O)O)N2C(=O)C[C@H]2S1(=O)=O
not listed: [7] | [13] | [19] | [20]
inactive: all other assays above

COc1cc(C(=O)NCCCCCC(=O)O)cc(OC)c1OC
not listed: [10] | [20]
inactive: all other assays above

C[C@H]1COc2c(C3(N)CC3)c(F)cc3c(=O)c(C(=O)O)cn1c23
not listed: [15] | [20]
inactive: all other assays above

NC(=O)CCCCC1CCSS1 (stereo not drawn)
not listed: [7] | [12] | [19] | [20]
inactive: all other assays above

Cc1ccc(C(C)C)c(O)c1
not listed: [20]
inactive: all other assays above

CN(C/C=C/C#CC(C)(C)C)Cc1cccc2ccccc12
not listed: [3] | [4] | [5] | [6] | [7] | [15] | [18] | [19]
inactive: all other assays above

CN1C(=O)CC(c2ccccc2)C1=O (stereo not drawn)
not listed: [20]
inactive: all other assays above
